Assay outcomes: PubChem, National Center for Advancing Translational Sciences (NCATS)
TDP1 cell noCPT = qHTS for Inhibitors of human tyrosyl-DNA phosphodiesterase 1 (TDP1): qHTS in cells in absence of CPT; Potency, µM (series often up to 46.2 µM), without a hit: top-dose activity change, negative = growth inhibition, hits mostly inhibitors; DT40 Tdp1-/- hTDP1 cells, no CPT, ATP luminescence, 48 h; 420,000 compounds, 15% hits; also: nearly all actives have a fitted effect of over 55% in size
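No-CPT arm: Tdp1-/-;hTDP1 DT40 cells (400/well) plus compounds, incubated ≥48 hr at 37 °C. Readout CellTiter-Glo luminescence.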
RORg inh = inhibitors of mouse ROR gamma transcriptional activity | 310,000 compounds, 5.4% hits | Potency, µM (highest dose often 53.6 µM), inactives show at the highest dose activity change, negative = inhibition, hits mostly inhibitors | P51450 | Drosophila S2 Gal4-RORgamma UAS-luciferase reporter, 20 h; also: nearly all actives have a fitted effect of over 60% in size
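Stably transfected Drosophila Schneider cells are the test system, with ROR gamma fused to Gal4 and luciferase under UAS control; luminescence is read after 20 hr of 700 uM copper sulfate induction at ambient temperature.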
Gal4-VP16 FLuc = Gal4-VP16 reporter inhibition counter-screen; Drosophila S2 Gal4-VP16 UAS-luciferase, luminescence, 20 h; Potency, µM (titrated, usually from 53.6 µM), for inactives: at the highest dose activity, negative = inhibition, most hits filed as inhibitors; 310,000 compounds, 3.5% hits; AID 2546;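 also: Gal4-VP16 expression switched on by copper sulfate through the metallothionein promoter; nearly all actives have a fitted effect of over 50% in size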
ELG1 repair inh = inhibitors of ELG1-dependent DNA repair in HEK293T cells. 330,000 compounds, 2.3% hits. HEK293T ELG1-luciferase reporter, luminescence, 16 h; DNA damage induced by 5-fluorouridine. Potency, µM (titrated, usually from 46.1 µM), inactives show at the highest dose activity change, negative = inhibition, usual class: inhibitors; also: nearly all actives have a fitted effect of over 55% in size
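Cells (2,000 per well) received 5-fluorouridine plus test compound or DMSO and were incubated 16 hr at 37 °C, 5% CO2. Luciferase activity was read by luminescence 30 min after ONE-Glo addition; signal suppression marked inhibition of damage-induced ELG1 function.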
TDP1 cell CPT = DT40-hTDP1 cell growth loss with CPT | Potency, µM (top dose mostly 46.2 µM), without a hit: at the highest dose activity change, negative = growth inhibition, most hits filed as inhibitors | chicken DT40 Tdp1-/-;hTDP1 cells + 20 nM CPT, ATP luminescence, 48 h | 420,000 compounds, 12% hits | AID 686979; also: nearly all actives have a fitted effect of over 55% in size
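Chicken DT40 Tdp1-/- cells stably complemented with human TDP1 were seeded at 400 cells/well in medium containing 20 nM camptothecin, exposed to pin-transferred compounds, and grown at 37 °C for at least 48 hr. Viability was read as ATP luminescence.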
12-LOX inh = inhibitors of human 12S-lipoxygenase ALOX12. Potency, µM (highest dose often 108 µM), for the others: top-dose activity change, negative = inhibition, usual class: inhibitors. purified 12hLO, xylenol orange hydroperoxide absorbance. P18054. 580,000 compounds, 1.1% hits. AID 1671190
Target sequence (P18054 whole entry, looked up): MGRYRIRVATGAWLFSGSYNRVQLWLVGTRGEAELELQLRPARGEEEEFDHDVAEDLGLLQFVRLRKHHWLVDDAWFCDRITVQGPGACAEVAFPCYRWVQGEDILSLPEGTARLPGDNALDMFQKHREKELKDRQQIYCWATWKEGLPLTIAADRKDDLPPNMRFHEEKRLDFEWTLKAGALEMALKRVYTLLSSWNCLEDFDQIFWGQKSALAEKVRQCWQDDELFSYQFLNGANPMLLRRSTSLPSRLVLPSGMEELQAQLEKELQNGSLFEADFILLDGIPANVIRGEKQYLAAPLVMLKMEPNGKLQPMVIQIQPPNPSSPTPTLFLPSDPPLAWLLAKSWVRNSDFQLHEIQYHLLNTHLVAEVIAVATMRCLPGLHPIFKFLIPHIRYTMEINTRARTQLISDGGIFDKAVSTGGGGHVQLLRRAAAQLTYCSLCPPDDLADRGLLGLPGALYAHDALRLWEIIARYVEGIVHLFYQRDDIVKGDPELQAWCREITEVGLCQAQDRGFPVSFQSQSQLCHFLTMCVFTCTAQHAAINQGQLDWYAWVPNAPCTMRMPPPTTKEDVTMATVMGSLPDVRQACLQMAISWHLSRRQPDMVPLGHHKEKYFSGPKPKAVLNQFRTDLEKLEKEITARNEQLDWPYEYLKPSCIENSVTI
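Purified human 12hLO at 150 nM in 25 mM Hepes, 0.01% Triton X-100, pH 7.0, preincubated 15 min at room temperature with compound. Reaction started with 40 uM arachidonic acid, 30 min at room temperature. Hydroperoxide measured by Fe-xylenol orange, 573/405 nm absorbance ratio.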
Active calls of the source: *; ? = inconclusive; / = no result given; [ ] = another dose, or the depositor's remark. Sampled rows, rich in hits. Any-hit rate of the full collection: about 15%. Calls follow the shape of the dose curve; as a rule, active = well fitted curve in the direction sought with a large enough effect; inconclusive = small, poorly fitted or top-dose-only effect, or another doubt; inactive = no such curve, though single readings can be large; an effect the other way counts as inactive or inconclusive. % is scaled to controls: 0 for no effect and ±100 for the full control effect; potency is read from the fitted curve at half-maximal effect.

SMILES	TDP1 cell noCPT	RORg inh	Gal4-VP16 FLuc	ELG1 repair inh	TDP1 cell CPT	12-LOX inh
CC(C(Sc1ccccc1N)c1ccccc1)[N+](=O)[O-] (configuration not stated)	3.7µM*	?	?	?	3.7µM*	?
COCCNc1nc(NCc2cccc(OC)c2)c2sccc2n1	18µM*	/	/	/	15µM*	?
COc1cccc(NC(=S)Nc2cc(C)cc(C)n2)c1	-22%	1.3µM*	?	?	-1%	15%
CN(Cc1ccccc1)c1ncnc(N)c1[N+](=O)[O-]	?	-37%	?	?	-28%	-22%
O=C(CCc1ncc(-c2ccc(F)cc2F)o1)Nc1ccncc1	/	/	/	/	/	13%
COCCNC(=O)C[C@@H]1C[C@H]2O[C@H](CNC(=O)N3CCOCC3)[C@@H](O)[C@H]2O1	/	/	/	/	/	47%[176 µM]
CCCCNc1c(-c2ccc(-c3ccc(C(C)=O)cc3)c(OC)c2)nc2cnccn12	?	/	/	9.2µM*	10µM*	/
Cc1ccc(SCc2nc3ccccc3[nH]2)cc1	?	?	-15%	?	?	-2%
Cc1ccccc1CC(=O)N1CC[C@@H]2CN(S(C)(=O)=O)[C@@H]2C1	/	/	/	/	/	18%
CN1CCN(c2ncnc3sc(-c4ccccc4)cc23)CC1	?	0%	-5%	0%	?	-28%
N#Cc1ccc(C(=O)NCC(c2ccco2)N2CCCCC2)cc1 (configuration not stated)	5%	0%	18%	1%	4%	417%
O=C(Nc1cc(F)ccc1F)N1CCN(c2ccnc3cc(Cl)ccc23)CC1	5.2µM*	53%	13µM*	?	4.1µM*	0%
Cc1ccc(Cl)cc1NC(=O)CSc1ncc(-c2ccc(F)cc2)o1	/	/	/	/	/	-2%
COc1ccc(Nc2ccc([N+](=O)[O-])cc2[N+](=O)[O-])cc1	-21%	18%	2%	-9%	15%	0%
CN1C(=O)[C@H]2[C@@H](c3ccc(C(F)(F)F)cc3)N[C@]3(CCCN(Cc4ccco4)C3=O)[C@H]2C1=O	?	/	/	/	?	-10%
COc1ccc(C2C(c3ccccc3)=C(O)C(=O)N2CCc2ccccc2)cc1OC (configuration not stated)	/	/	/	/	/	-27%
Cc1nc(Nc2ccc(O)cc2)c2c3c(sc2n1)CCCC3	?	13%	7%	?	?	?
COc1ccc(CCN(C)C(=O)c2cccc3c(=O)c(C)c(-c4ccccc4)oc23)cc1OC	/	/	/	/	/	20%
CC1CN(S(=O)(=O)c2cc(C(=O)NCCC3=CCCCC3)ccc2Cl)CC(C)O1 (configuration not stated)	15µM*	/	/	?	18µM*	2%
COc1ccc(CC(=O)N2[C@@H]3CC[C@H]2CC(NC(=O)c2ccncc2)C3)cc1Cl (some centres not stated)	/	/	/	/	/	10%
O=C(CSc1nccn1-c1ccccc1)NCc1ccc2c(c1)OCO2	-18%	?	-10%	1%	-16%	0%
Cc1cc(C(=O)N/N=C/c2cc(Cl)cc([N+](=O)[O-])c2O)c2ccccc2n1	?	1.6µM*	11µM*	?	?	?
CCOc1ccc(/C=N/NC(=O)c2[nH]ncc2Br)c(O)c1	5.2µM*	3.5µM*	11µM*	?	5.2µM*	-10%
CCOC(=O)c1cnc(SCc2nc(-c3ccccc3C)oc2C)nc1N	/	/	/	/	/	10%
COc1ccc(C[C@@H]2CN3C(=NC[C@@H]3Cc3ccc(O)cc3)N2C[C@H](C)NC(=O)CCC2CCCCC2)cc1	5.2µM*	0%	1%	-25%	5.8µM*	/
SMILES	TDP1 cell noCPT	RORg inh	Gal4-VP16 FLuc	ELG1 repair inh	TDP1 cell CPT	12-LOX inh
O=C(Cn1nc(-c2cccs2)c2ccccc2c1=O)NCCc1ccc(F)cc1	/	/	/	/	/	-19%
CC(C)=CCc1c(O)cc2occ(-c3ccc4c(c3)OCO4)c(=O)c2c1O	?	?	14µM*	/	?	/
Cc1nn(C)c2c1c(C(F)(F)F)cc(=O)n2C(C)C(=O)NCCC(C)C (configuration not stated)	?	/	/	/	16µM*	-2%
COc1ccc(-c2cc3ccccc3oc2=O)cc1NC(=O)c1ccc([N+](=O)[O-])o1	15µM*	2%	-9%	-9%	21µM*	-16%
Cn1nc(C(=O)OCc2ccccc2)c2ccccc2c1=O	/	/	/	/	/	-3%
NC(=O)[C@@H](Cc1c[nH]c2ccccc12)NC(=O)[C@@]1(O)C[C@@H](O)[C@H](O)[C@@H](NC(=O)NC2CCCCC2)C1	/	/	/	/	/	-8%
CCOc1ccc(CC(=O)N2N=C(C)CC2(O)C(F)(F)F)cc1 (configuration not stated)	5.8µM*	1.6µM*	5µM*	5%	18µM*	-15%
CS(=O)(=O)N1CCC2(CC1)CN(Cc1ccncc1)Cc1ccccc1O2	/	/	/	/	/	5%[6.33 µM]
COc1ccc(Cl)cc1C(=O)Nn1c(-c2cccs2)nc2ccccc2c1=O	?	15%	-5%	6.5µM*	10µM*	-1%
c1ccc(-c2cc(-c3nc4ccccc4[nH]3)c3ccccc3n2)cc1	?	-16%	-2%	21µM*	?	-11%
C=CCn1c(O)c(N=NC(=O)OCC)c2ccccc21	?	5%	?	7%	?	-13%
CCOC(=O)c1nn(-c2ccccc2)c(C(=O)OCC)c1N	1%	1.3µM*	2%	3%	-9%	1%
O=C(CN1C(=O)c2ccccc2S1(=O)=O)c1ccccc1	0%	8.9µM*	14µM*	29%	3%	0%
COc1cccc(CN2CCOC3(CCN(Cc4cccc(Cl)c4)CC3)C2=O)c1	/	/	/	/	/	0%[176 µM]
COc1ccc(C2CC(c3ccc(C)cc3)=NN2C(=O)c2ccccc2)cc1 (configuration not stated)	15µM*	-36%	-5%	-11%	21µM*	10%
OC(c1cccc(Cl)c1Cl)C(F)(F)F (configuration not stated)	/	/	/	/	/	3%
Cc1ccc(NC(=O)c2ccc3c(c2)OCCO3)cc1C	?	5µM*	?	?	-10%	-1%
Cc1ccc(-c2nc3c4ccccc4n(Cc4cccc(Cl)c4)c(=O)n3n2)cc1	?	/	/	/	-11%	-10%
OCCN(CCO)c1nc2sc3c(c2c2nc(-c4ccccc4)nn12)CCCC3	/	/	/	/	/	-21%
N#Cc1ccccc1COc1ccccc1	/	/	/	/	/	-9%
